# The list is not random: actives were taken first. Their share in the collection is about 3.3%.
# RE007 growth inh = less growth of the S. pombe RE007 Vpr strain | S. pombe RE007 Vpr strain, BacTiter-Glo ATP luminescence, 24 h | Potency, µM (highest dose often 92.2 µM), inactives show at the top dose activity change, negative = less growth, actives largely listed as inhibitors | hit rate 0.21% among 360,000 | AID 651644; active means well fitted falling curve with a large enough effect; inconclusive means small, poorly fitted or top-dose-only effect; inactive means no such curve, though single readings can be large or run the other way; further: on the % scale 0 is the no-effect control and ±100 the full control effect; nearly all actives have a fitted effect of over 50% in size
#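 Fission yeast strain RE007, carrying one chromosomally integrated HIV-1 vpr copy, was seeded at OD 0.01 in PMG+AL medium with 23 nL pinned compound. After 24 h at 30 °C and 99% humidity, viability was read by BacTiter-Glo luminescence.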
# LmPK inh = inhibitors of Leishmania mexicana pyruvate kinase; purified LmPK, Kinase-Glo ATP luminescence, 1 h; AID 1721; hit rate 0.37% among 290,000; Q27686; Potency, µM (doses to about 57.5 µM), for inactives: at the top dose activity change, negative = inhibition, actives largely listed as inhibitors; further: on the % scale 0 is the no-effect control and ±100 the full control effect
# Target sequence (Q27686 whole entry, looked up): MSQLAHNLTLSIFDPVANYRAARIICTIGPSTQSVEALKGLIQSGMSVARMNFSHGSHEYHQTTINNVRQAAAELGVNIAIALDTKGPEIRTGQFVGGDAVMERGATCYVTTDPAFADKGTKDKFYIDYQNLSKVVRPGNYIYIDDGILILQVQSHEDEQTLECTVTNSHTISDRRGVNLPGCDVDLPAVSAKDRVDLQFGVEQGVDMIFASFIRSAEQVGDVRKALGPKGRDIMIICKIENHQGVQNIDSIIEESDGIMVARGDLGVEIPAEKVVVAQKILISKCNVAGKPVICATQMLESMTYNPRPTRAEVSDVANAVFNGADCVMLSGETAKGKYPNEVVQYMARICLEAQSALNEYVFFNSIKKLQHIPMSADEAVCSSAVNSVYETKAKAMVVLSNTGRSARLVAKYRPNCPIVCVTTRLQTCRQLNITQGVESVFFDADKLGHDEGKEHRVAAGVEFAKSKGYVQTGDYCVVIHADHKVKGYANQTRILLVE
#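 Purified LmPK (0.1 nM) with 0.5 mM PEP and 0.1 mM ADP in imidazole buffer pH 7.2 with MgCl2/KCl, 1 h at room temperature. ATP formed was read by luciferase luminescence and normalized to no-enzyme and uninhibited controls.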
# SARS PLpro yeast = SARS-CoV PLP inhibition in yeast; S. cerevisiae expressing SARS-CoV PLpro, growth rescue; Potency, µM (highest dose often 32.9 µM), inactives show at the top dose activity, positive = growth rescue, usual class: activators; hit rate 0.19% among 330,000; AID 485353; calls by dose curve; further: 0% is about no effect; nearly all actives have a fitted effect of over 55% in size
# Sm TGR inh = inhibitors of Schistosoma mansoni thioredoxin glutathione reductase; Q962Y6; purified TGR, DTNB reduction, TNB absorbance 405 nm; Potency, µM (series often up to 114 µM), for inactives: at the highest dose activity change, negative = inhibition, most hits filed as inhibitors; hit rate 3% among 360,000; AID 485364; further: on the % scale 0 is the no-effect control and ±100 the full control effect; nearly all actives have a fitted effect of over 60% in size
#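 First, TGR (20 nM dispensed) and NADPH were mixed with compound. Second, a 15 min room-temperature incubation followed. Third, further NADPH and then DTNB were added to start the reaction. Finally, TNB absorbance was monitored kinetically.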
# NS1 function inh = influenza NS1 inhibition; Potency, µM (titrated, usually from 46.1 µM), without a hit: at the top dose activity, positive = more growth; hit rate 0.4% among 270,000; AID 2326; calls by dose curve; further: actives are rising curves; nearly all actives have a fitted effect of over 50% in size
#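 Growth recovery, yeast-based: influenza A NS1 expressed in S. cerevisiae causes slow growth, and suppressors are detected by OD600. The parent strain without NS1 is used as positive control.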
# TbPYK inhibitor = T. brucei pyruvate kinase inhibition; Q57TT1; TbPYK enzyme, Kinase-Glo Plus ATP luminescence, 45 min; Potency, µM (highest dose often 76.8 µM), inactives show top-dose activity, negative = inhibition, hits mostly inhibitors; hit rate 0.12% among 410,000; AID 624173; further: on the % scale 0 is the no-effect control and ±100 the full control effect; nearly all actives have a fitted effect of over 50% in size
#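 In this concentration-response screen, enzyme-free wells defined baseline while DMSO plates tracked drift. Each reaction combined TbPYK, substrate, compound and 130 uM ADP for 45 min at room temperature. Kinase-Glo Plus luminescence gave the signal.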
# The depositor's hits bear a star; ? = inconclusive; nt = no result shown; [ ] = dose if it differs, or a comment. Unless noted, the call rests on the fitted dose curve; in most records, active means well fitted curve in the direction sought with a large enough effect; inconclusive means small, poorly fitted or top-dose-only effect, or another doubt; inactive means no such curve, though single readings can be large; an effect the other way counts as inactive or inconclusive. Potency means the concentration at half of the fitted maximal effect.
SMILES,RE007 growth inh,LmPK inh,SARS PLpro yeast,Sm TGR inh,NS1 function inh,TbPYK inhibitor
CCN(CC)C(=O)CSc1nc2c(sc(=S)n2Cc2ccco2)c(=O)n1-c1ccccc1,-2%,-1%,-1%,?,24%,-2%
O=C(Nc1ccccc1N1CCCCC1)c1ccc(-c2cccc(Cl)c2)o1,1%,3%,4%,-8%,11%,-2%
Cc1cc(C(=O)O)ccc1-c1ccc(/C=C2\NC(=O)N(Cc3ccccc3Cl)C2=O)o1,4%,-5%,-1%,50µM*,nt,-27%
CCOC(=O)CCc1c(C)nc(-n2[nH]c(C)c(CCO)c2=O)[nH]c1=O,-14%,1%,-2%,16µM*,nt,0%
Cc1ccc(/C=C/C(=O)NCCc2cccc(Cl)c2)o1,10%,2%,-12%,2.5µM*,-65%,16µM*
O=C(Nc1ccc2oc(-c3ccccc3)nc2c1)C1CCCO1 (stereo unspecified),-21%,-17%,-3%,3%,-13%,-3%
CCSC1(SCC)N=C(N)C2(C#N)C(c3ccc(F)cc3)C12C#N (stereo unspecified),4.5µM*,-4%,0%,?,-15%,-7%
CC1(C)Cc2c(C#N)c(N3CCN(C(=O)c4ccccc4Cl)CC3)nc(-c3ccco3)c2CS1,7%,-4%,-2%,3.5µM*,14%,-24%
COc1ccc(CNC(=O)COC(=O)c2cc(-c3ccco3)nc3ccccc23)cc1,nt,-6%,9%,11µM*,5%,nt
COc1ccc(C2CC(=O)C(CS(=O)(=O)c3ccccc3)C(=O)C2)cc1 (stereo unspecified),0%,-5%,1%,1µM*,nt,0%
C#CC[N+]1(CC#Cc2ccc(C#CC[N+]3(CC#C)CCOCC3)cc2)CCOCC1,-10%,7%,-5%,0%,4%,-3%
COc1cc(/C=N\NC(=O)C2COc3ccccc3O2)cc(OC)c1O (stereo unspecified),8%,1%,-1%,84%,-12%,-5%
c1ccc(-c2nc(N3CCOCC3)s[n+]2-c2ccccc2)cc1,nt,-19%,-12%,-16%,-3%,2.5µM*
CN(C)c1ccc([C@@H]2[C@@H]([N+](=O)[O-])[C@H]3C=Cc4ccccc4N3[C@H]2C(=O)c2ccc(Cl)cc2)cc1,?,-13%,4%,45µM*,23%,-5%
Cc1cccc(NC(=O)C2CCN(c3nc(C)cc(C)n3)CC2)c1,7%,1%,-2%,4%,-2%,3%
COCCNC(=O)c1ccc(-c2nc(CS(=O)(=O)c3ccccc3)c(C)o2)cc1,nt,nt,nt,22µM*,nt,0%
CCOc1ccccc1NC(=O)c1ccc2c(c1)CCN2S(C)(=O)=O,nt,nt,nt,-1%,nt,-4%
COc1ccc(-c2cc(OC(=O)c3ccccc3)c3c(C)oc(C)c3c(=O)c2)cc1OC,nt,nt,nt,?,nt,-2%
O=C(c1cc(-c2ccncc2)nc2ccccc12)N1CCN(c2ccccn2)CC1,13%,0%,10%,-2%,-22%,2%
CSc1ncc(Cl)c(C(=O)N(Cc2ccc(C(C)C)cc2)C2CCS(=O)(=O)C2)n1 (stereo unspecified),nt,nt,nt,1%,nt,-7%
COc1ccccc1N1C(=O)CC(N2CCN(c3ccc(F)cc3)CC2)C1=O (stereo unspecified),-2%,-1%,1%,45µM*,30%,1%
Cc1ccc(NC(=O)C(=O)NCc2ccccn2)cc1,2%,-2%,-2%,-4%,-2%,-3%
CCOC(=O)c1c(C)[nH]c(C)c1S(=O)(=O)NCC(=O)Nc1ccc(CC)cc1,nt,nt,nt,4%,nt,0%
CCOC(=O)c1c(-c2ccc(C)o2)csc1NC(=S)NC(=O)c1cccs1,-3%,-3%,-8%,-22%,11%,-14%
C=CC1=C2C=C(C3CC3)N(CCN3CCOCC3)C=C2C(=O)C(C)(OC(=O)c2ccco2)C1=O (stereo unspecified),nt,-6%[11.5 µM],nt,nt,nt,nt
SMILES,RE007 growth inh,LmPK inh,SARS PLpro yeast,Sm TGR inh,NS1 function inh,TbPYK inhibitor
O=C(NCC1(c2ccccc2)CCCC1)C(=O)NCC1(c2ccccc2)CCCC1,-3%,3%,20%,40µM*,3%,1%
CCOc1cccc(C(=O)N(Cc2ccco2)C2CCS(=O)(=O)C2)c1 (stereo unspecified),27%,-1%,-6%,35µM*,5%,0%
COc1ccc(S(=O)(=O)N2CCCCCC2)cc1C(=O)OCC(=O)NC(C)(C)C,-14%,6%,1%,-1%,nt,2%
NC(=O)C/C=C\CC(N)=O,nt,nt,nt,nt,-3%,nt
Cc1ccccc1NC(=O)CN(c1ccc(Cl)cc1Cl)S(=O)(=O)c1ccccc1,nt,nt,nt,4%,nt,2%
O=C(CSc1nc2scc(-c3ccco3)c2c(=O)n1-c1ccccc1)NCC1CCCO1 (stereo unspecified),26%[3.69 µM],-4%,-3%,3.2µM*,-26%,nt
O=C(c1cc(COc2ccc(F)cc2Cl)on1)N1CCCCC1c1cccnc1 (stereo unspecified),-4%,2%,-10%,-21%,-16%,-5%
CCOC(=O)c1ccccc1NC(=O)CN1C(=O)CCS(=O)(=O)c2ccccc21,-1%,4%,-2%,40µM*,-4%,3%
Cc1ccc(/C=C/C(=O)Nc2ccncc2)o1,-15%,-4%,-16%,8.9µM*,-3%,-15%
Brc1ccc(Cn2c(-c3ccc(Br)o3)nc3ccccc32)o1,9%,-5%,-22%,22µM*,-21%,-1%
CC(=O)OC1CCC2(C)C(=CCC3C2CCC2(C)C(C(C)=O)CCC32)C1 (stereo unspecified),nt,nt,nt,nt,nt,2%
COCCCNC(=O)c1c(N)n(Cc2ccco2)c2nc3ccccc3nc12,-7%,5%,-1%,4µM*,3%,-9%
Cc1ccccc1C(=O)Nc1ccc2c(c1)OCCO2,11%,-10%,-7%,2%,-11%,-14%
COc1ccccc1NCC(=O)N/N=C/c1c(O)ccc2ccccc12,4%,11%,0%,-34%,1%,2%
COCCCNC(=O)CS(=O)Cc1nc(-c2cccc(OC)c2)oc1C (stereo unspecified),0%[3.69 µM],3%,3%,40µM*,3%,nt
Cc1nonc1NCn1nnc2ccccc21,17%,-4%,-5%,35µM*,11%,-1%
O=C(CCSc1ccccn1)c1ccccc1,25µM*,-22%,10%,0%,nt,-9%
O=C(O)CSC1CC(=O)N(c2ccc(Br)cc2)C1=O (stereo unspecified),?,5%,-12%,45µM*,-6%,-19%
O=C1C=CC(=Nc2ccc(F)cc2)O1,5µM*,nt,nt,nt,nt,?
CC(Sc1nnc(C2CC2)n1-c1ccccc1)C(=O)N1CCCC1 (stereo unspecified),-9%,nt,0%,32µM*,nt,-19%
CCOC(=O)C1=C(O)/C(=C\c2cccc(OC)c2)N=C1C,-2%,-4%,11%,1%,?,-6%
O=C1Nc2ccccc2N=C(c2ccccc2)C1Br (stereo unspecified),2%,1%,-2%,40µM*,0%,-13%
COCCn1c(SCC(=O)c2ccc(F)cc2)nc2cc(C(=O)NC3CCCC3)ccc2c1=O,nt,nt,nt,3%,nt,-6%
O=C(/C=C/c1ccco1)N(Cc1ccc(F)cc1)C1CCS(=O)(=O)C1 (stereo unspecified),7%,1%,0%,7.9µM*,2%,-6%
